In PubChem BioAssay (Tox21):
Records with an inconclusive call do not appear. The source made the active and inactive calls. Unless noted, calls follow the shape of the full dose curve.

Assays:
[1] = Nuclear factor erythroid 2-related factor 2/antioxidant responsive element (Nrf2/ARE) small molecule agonists: qHTS cell viability counter screen in human keratinocytes (AID 1919968; active = well fitted curve in the direction sought with a large enough effect in the repeat runs; an effect the other way counts as inactive or inconclusive; also: nearly all actives have a fitted effect of over 55% in size; also: potency is read from the fitted curve at half-maximal effect)
In short: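 KeratinoSens HaCaT cells, 1,500/well, preincubated 5 h, then exposed to compounds in DMSO for 23 h at 37 C/5% CO2. Viability read as CellTiter-Fluor fluorescence after 1 h, in the same wells as the ARE-luciferase read.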

[2] = Nuclear factor erythroid 2-related factor 2/antioxidant responsive element (Nrf2/ARE) small molecule agonists: luciferase reporter gene qHTS assay in human keratinocytes (AID 1919969); also: nearly all actives have a fitted effect of over 35% in size
[3] = molecular target: Gonadotropin-releasing hormone receptor (Homo sapiens) (UniProt P30968); assay: Human gonadotropin-releasing hormone receptor (GnRHR) small molecule agonists, calcium flux assay in GnRHR-HEK293 cells (AID 1920063); also: nearly all actives have a fitted effect of over 35% in size
In short: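 HEK293 cells stably expressing human GnRHR were dye-loaded for 1 h at 37 C. Compound was added in agonist mode and fluorescence (Ex/Em 480/540) recorded kinetically for 3 min. Fifteen concentrations, triplicates.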

[4] = molecular target: KiSS-1 receptor (Homo sapiens) (UniProt Q969F8); assay: Human kisspeptin (KISS1R) small molecule agonists, calcium flux assay in KISS1R-HEK293 cells (AID 1920064; active = well fitted curve in the direction sought with a large enough effect in the repeat runs; an effect the other way counts as inactive or inconclusive)
In short: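 HEK293 cells stably expressing human KISS1R were loaded with calcium dye for 1 h at 37 C, then given compound; fluorescence (Ex/Em 480/540) was read kinetically for 3 min. Fifteen concentrations, triplicate.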

[5] = G protein-coupled receptor (GPCR) small molecule agonists, calcium flux assay: HEK293 wild type cell line counter screen (AID 1920065)
In short: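 Wild-type HEK293 cells plated 18 h, loaded with calcium dye 1 h at 37 C, then compounds added in agonist mode (ATP as positive control). Kinetic fluorescence Ex/Em 480/540 recorded 3 min at 1 sec intervals; 15 concentrations, triplicate.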

[6] = p53 small molecule agonists, cell-based qHTS assay with rat liver microsomes: qHTS cell viability counter screen (AID 1963580); also: nearly all actives have a fitted effect of over 45% in size
In short: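 Viability is assessed in parallel with the p53 reporter read: HCT-116 p53RE-bla cells receive compounds plus rat microsomes and NADPH (0.5 mg/mL final apiece), incubate 16 h at 37 C, and then CellTiter-Glo luminescence is recorded.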

[7] = p53 small molecule agonists, cell-based qHTS assay: qHTS cell viability counter screen (AID 1963581); also: nearly all actives have a fitted effect of over 45% in size
In short: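 p53RE-bla HCT-116 cells, compounds added 5 h after plating and incubated 16 h at 37 C. Cytotoxicity measured in the same wells as intracellular ATP by CellTiter-Glo luminescence after 30 min at room temperature.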

[8] = molecular target: 5-hydroxytryptamine receptor 2A (Homo sapiens) (UniProt P28223); assay: 5-hydroxytryptamine receptor 2A (HTR2A) small molecule antagonists, cell-based qHTS assay (AID 1963586); also: nearly all actives have a fitted effect of over 45% in size
In short: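 Antagonist-mode intracellular calcium assay: DOI (4 nM) added after 5 min compound pre-incubation at room temperature to dye-loaded HTR2A-CHO cells. Fluorescence followed for 3 min, sampled every second.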

[9] = molecular target: 5-hydroxytryptamine receptor 2A (Homo sapiens) (UniProt P28223); assay: 5-hydroxytryptamine receptor 2A (HTR2A) small molecule agonists, cell-based qHTS assay (AID 1963587); also: nearly all actives have a fitted effect of over 30% in size
In short: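 CHO cells stably expressing human HTR2A, plated 18 h, loaded with calcium dye 1 h at 37 C. Agonist mode: compounds added and intracellular calcium fluorescence recorded kinetically for 2 min at 1 sec intervals.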

[10] = molecular target: Muscarinic acetylcholine receptor M1 (Homo sapiens) (UniProt P11229); assay: Cholinergic receptor muscarinic 1 (CHRM1) small molecule agonists, cell-based qHTS assay (AID 1963589); also: nearly all actives have a fitted effect of over 35% in size
In short: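 CHO cells stably expressing human CHRM1 were loaded with calcium dye for 1 h at 37 C, then compound was added in agonist mode. Intracellular calcium fluorescence was followed kinetically at 1 s intervals. Fifteen concentrations were tested in three independent runs.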

[11] = cAMP Responsive Elements (CRE) small molecule agonists, cell-based qHTS assay (AID 1963590)
In short: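 CRE-bla HEK 293T cells, 2,000/well in DMEM with 10% dialyzed FBS and 25 mM HEPES, pre-incubated 18 h at 37 C, then exposed to compound 3 h at 37 C. Beta-lactamase reporter read with LiveBLAzer B/G FRET substrate after 2 h at room temperature.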

[12] = cAMP Responsive Elements (CRE) small molecule antagonists, cell-based qHTS assay (AID 1963591; active = well fitted inhibition curve with a large enough effect in the signal ratio in the repeat runs, not every such curve was filed as active; the % refers to the signal ratio)
In short: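 CRE-bla HEK293T cells plated 18 h, then given compound plus NKH477 at 0.25 uM final for 3 h at 37C. Beta-lactamase reporter read with LiveBLAzer B/G FRET substrate after 2 h at room temperature.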

[13] = molecular target: Beta-2 adrenergic receptor (Homo sapiens) (UniProt P07550); assay: Adrenergic beta2 receptor (ADRB2) small molecule agonists, cell-based qHTS assay (AID 1963593);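 also: CHO cells stably overexpressing human ADRB2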
In short: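 CHO cells stably over-expressing ADRB2 were plated overnight at 37C, then dosed with compounds plus a stimulation mix containing 100uM IBMX and 25uM Ro-20-1724 for 0.5hr at room temperature. cAMP was measured by HTRF competition, 1hr.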

[14] = molecular target: D(2) dopamine receptor (Homo sapiens) (UniProt P14416); assay: Dopamine D2 receptor (DRD2) small molecule agonists, cell-based qHTS assay (AID 1963594); also: nearly all actives have a fitted effect of over 35% in size
In short: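 HEK293 cells stably expressing human DRD2, pre-treated with PDE inhibitor Ro20-1724 (0.1 mM final) and compound 10 min at room temperature, then stimulated with NKH477 (200nM […]) for 30 min. cAMP read by HTRF (665/620 nm).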

[15] = molecular target: D(2) dopamine receptor (Homo sapiens) (UniProt P14416); assay: Dopamine D2 receptor (DRD2) small molecule antagonists, cell-based qHTS assay (AID 1963595; active = well fitted inhibition curve with a large enough effect in the signal ratio in the repeat runs, with a control signal flat; the % refers to the signal ratio; also: potency is read from the fitted curve at half-maximal effect)
In short: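 Human DRD2 antagonist qHTS measuring cAMP by HTRF. The cells are exposed to compound for 10 min, then to NKH477 (200 nM) and quinpirole (12 nM) for 30 min at RT, with Ro20-1724 (0.1 mM) present throughout.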

[16] = molecular target: Muscarinic acetylcholine receptor M1 (Homo sapiens) (UniProt P11229); assay: Cholinergic receptor muscarinic 1 (CHRM1) small molecule antagonists, cell-based qHTS assay (AID 1963588); also: nearly all actives have a fitted effect of over 40% in size; also: potency is read from the fitted curve at half-maximal effect
In short: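 CHRM1-CHO calcium-flux assay, antagonist mode. Cells were seeded 18 h, dye-loaded 1 h at 37 C and given compound for 5 min at RT, then acetylcholine was added at 50nM. FDSS fluorescence was read 3 min; 15 concentrations, three runs.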

[17] = molecular target: Beta-2 adrenergic receptor (Homo sapiens) (UniProt P07550); assay: Adrenergic beta2 receptor (ADRB2) small molecule antagonists, cell-based qHTS assay (AID 1963592); also: nearly all actives have a fitted effect of over 50% in size; also: potency is read from the fitted curve at half-maximal effect
In short: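 Cells (CHO, stable ADRB2 overexpression) incubated 18-20hr at 37C; compounds added from DMSO; agonist mix (1nM isoproterenol, 100uM IBMX, 25uM Ro-20-1724) added; 0.5hr RT; d2-cAMP and anti-cAMP-cryptate added; 1hr RT; 665/615 nm read.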

[18] = p53 small molecule agonists, cell-based qHTS assay (AID 1963582; active = well fitted activation curve with a large enough effect in the signal ratio in the repeat runs, not every such curve was filed as active; the % refers to the signal ratio)
In short: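 p53RE-bla reporter cells, compounds added in DMSO after 5 h plating, incubated 16 h at 37 C. Beta-lactamase read via 2 h room-temperature LiveBLAzer B/G FRET substrate, fluorescence intensity.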

Measured: Potency

Sequence of Beta-2 adrenergic receptor (Homo sapiens) (P07550 whole entry, looked up): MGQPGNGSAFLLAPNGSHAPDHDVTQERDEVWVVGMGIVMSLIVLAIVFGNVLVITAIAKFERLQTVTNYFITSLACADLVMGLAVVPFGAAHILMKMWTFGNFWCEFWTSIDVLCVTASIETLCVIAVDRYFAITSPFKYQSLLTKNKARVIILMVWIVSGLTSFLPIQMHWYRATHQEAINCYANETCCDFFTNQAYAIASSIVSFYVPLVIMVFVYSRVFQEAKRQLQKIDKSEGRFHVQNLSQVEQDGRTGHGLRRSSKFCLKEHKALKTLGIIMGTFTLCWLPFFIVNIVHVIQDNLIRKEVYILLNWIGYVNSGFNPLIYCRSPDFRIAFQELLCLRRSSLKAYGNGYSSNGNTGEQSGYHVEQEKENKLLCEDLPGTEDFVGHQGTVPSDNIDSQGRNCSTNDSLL
Sequence of Muscarinic acetylcholine receptor M1 (Homo sapiens) (P11229 whole entry, looked up): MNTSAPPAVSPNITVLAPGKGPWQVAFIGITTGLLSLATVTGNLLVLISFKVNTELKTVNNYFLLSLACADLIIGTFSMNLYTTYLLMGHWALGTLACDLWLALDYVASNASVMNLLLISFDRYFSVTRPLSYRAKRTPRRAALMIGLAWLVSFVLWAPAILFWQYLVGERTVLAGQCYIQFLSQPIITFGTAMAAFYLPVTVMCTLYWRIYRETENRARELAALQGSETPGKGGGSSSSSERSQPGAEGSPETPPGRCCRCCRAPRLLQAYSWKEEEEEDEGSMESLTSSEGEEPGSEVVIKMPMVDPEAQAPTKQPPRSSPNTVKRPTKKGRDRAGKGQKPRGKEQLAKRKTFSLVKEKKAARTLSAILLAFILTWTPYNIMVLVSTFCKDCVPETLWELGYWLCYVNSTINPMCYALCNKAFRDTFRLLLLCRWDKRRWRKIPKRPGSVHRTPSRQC
Sequence of D(2) dopamine receptor (Homo sapiens) (P14416 whole entry, looked up): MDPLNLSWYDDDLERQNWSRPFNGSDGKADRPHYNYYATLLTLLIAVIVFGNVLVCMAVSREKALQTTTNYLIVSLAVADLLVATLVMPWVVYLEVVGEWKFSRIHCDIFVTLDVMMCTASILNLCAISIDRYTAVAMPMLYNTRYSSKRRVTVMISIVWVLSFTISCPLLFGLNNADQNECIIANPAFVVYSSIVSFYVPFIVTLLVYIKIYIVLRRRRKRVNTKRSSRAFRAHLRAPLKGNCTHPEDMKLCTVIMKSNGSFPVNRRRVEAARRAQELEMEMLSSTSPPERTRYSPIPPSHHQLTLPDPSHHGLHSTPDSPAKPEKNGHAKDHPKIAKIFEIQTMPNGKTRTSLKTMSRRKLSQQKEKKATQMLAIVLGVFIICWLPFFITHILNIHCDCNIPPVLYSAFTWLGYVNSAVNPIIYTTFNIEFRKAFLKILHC
Sequence of Gonadotropin-releasing hormone receptor (Homo sapiens) (P30968 whole entry, looked up): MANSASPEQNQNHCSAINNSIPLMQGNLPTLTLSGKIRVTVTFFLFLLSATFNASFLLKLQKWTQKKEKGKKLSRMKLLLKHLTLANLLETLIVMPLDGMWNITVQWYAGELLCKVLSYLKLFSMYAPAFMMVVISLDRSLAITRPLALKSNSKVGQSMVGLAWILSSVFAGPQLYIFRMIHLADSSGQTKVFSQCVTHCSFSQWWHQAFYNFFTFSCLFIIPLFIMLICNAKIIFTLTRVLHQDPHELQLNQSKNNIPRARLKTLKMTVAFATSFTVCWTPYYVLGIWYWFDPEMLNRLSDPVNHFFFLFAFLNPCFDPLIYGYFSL
Sequence of KiSS-1 receptor (Homo sapiens) (Q969F8 whole entry, looked up): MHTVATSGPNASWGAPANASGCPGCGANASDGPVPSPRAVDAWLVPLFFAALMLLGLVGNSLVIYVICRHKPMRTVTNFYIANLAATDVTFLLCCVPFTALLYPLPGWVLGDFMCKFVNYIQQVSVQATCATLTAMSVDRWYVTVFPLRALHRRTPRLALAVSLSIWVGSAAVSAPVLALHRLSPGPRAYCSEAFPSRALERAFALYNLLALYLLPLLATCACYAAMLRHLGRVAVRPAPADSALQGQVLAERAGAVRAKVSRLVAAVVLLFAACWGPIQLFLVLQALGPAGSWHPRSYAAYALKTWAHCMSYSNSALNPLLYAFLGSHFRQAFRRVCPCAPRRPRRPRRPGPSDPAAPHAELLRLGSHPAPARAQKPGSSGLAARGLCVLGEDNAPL
Sequence of 5-hydroxytryptamine receptor 2A (Homo sapiens) (P28223 whole entry, looked up): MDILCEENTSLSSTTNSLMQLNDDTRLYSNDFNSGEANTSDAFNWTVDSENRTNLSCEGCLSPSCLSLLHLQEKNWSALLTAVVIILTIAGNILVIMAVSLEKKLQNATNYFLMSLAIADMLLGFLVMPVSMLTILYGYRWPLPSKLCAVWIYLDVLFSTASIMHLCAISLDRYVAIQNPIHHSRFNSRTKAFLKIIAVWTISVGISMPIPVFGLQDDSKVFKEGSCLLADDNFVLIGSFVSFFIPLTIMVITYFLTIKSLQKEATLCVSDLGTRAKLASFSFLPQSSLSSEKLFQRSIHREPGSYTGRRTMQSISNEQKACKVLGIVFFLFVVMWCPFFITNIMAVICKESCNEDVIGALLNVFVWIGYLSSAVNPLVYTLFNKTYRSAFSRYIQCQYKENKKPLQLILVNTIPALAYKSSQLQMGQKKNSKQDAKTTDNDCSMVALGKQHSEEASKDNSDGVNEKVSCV

Cc1cc(C(=C2C=CC(=Nc3ccc(S(=O)(=O)O)cc3S(=O)(=O)O)C=C2)c2ccc(Nc3ccc(S(=O)(=O)O)cc3)cc2)ccc1N
not listed: [16] | [17] | [18]
inactive: all other assays above

COC(=O)CCSCCC(=O)OC
not listed: [7] | [10] | [18]
inactive: all other assays above

CN1CCC(=C2c3ccccc3Sc3ccccc32)CC1
active: [15] 0.75 µM
not listed: [8] | [10] | [13] | [16] | [17] | [18]
inactive: all other assays above

CC(C)=CC=O
not listed: [12] | [18]
inactive: all other assays above

NC(N)=NS(=O)(=O)c1ccc(N)cc1
not listed: [8] | [12] | [13] | [15] | [18]
inactive: all other assays above

CCCOC(OCCC)OCCC
not listed: [7] | [10] | [14] | [18]
inactive: all other assays above

C[C@H]1[C@H]2CC[C@H]3[C@@H]4CC=C5C[C@@H](N(C)C)CC[C@]5(C)[C@H]4CC[C@]23CN1C
active: [16] 0.729 µM
not listed: [7] | [18]
inactive: all other assays above

CC(Cc1ccccc1)(NC(=O)CN)c1ccccc1 (stereo not drawn)
not listed: [6] | [12] | [14] | [16] | [18]
inactive: all other assays above

CC(N)=O
not listed: [12] | [13] | [18]
inactive: all other assays above

CN(C)[C@@H]1C(=O)C(C(N)=O)=C(O)[C@@]2(O)C(=O)C3=C(O)c4c(O)cccc4C[C@H]3C[C@@H]12
not listed: [7] | [10] | [11] | [12] | [16]
inactive: all other assays above

CC(C)NCC(O)COc1ccc(CC(N)=O)cc1 (stereo not drawn)
not listed: [6] | [8] | [9] | [10] | [13] | [16] | [17]
inactive: all other assays above

CCCCC(CC)CNCC(CC)CCCC (stereo not drawn)
not listed: [6] | [8] | [16] | [18]
inactive: all other assays above

CC1=C(Br)C(=O)C(Br)=C/C1=C(/c1ccccc1S(=O)(=O)O)c1cc(Br)c(O)c(Br)c1C
active: [1] 18.6 µM
not listed: [6] | [13] | [14] | [15] | [17] | [18]
inactive: all other assays above

CCC1(C)CC(=O)NC1=O (stereo not drawn)
not listed: [8] | [9] | [10] | [14] | [16] | [18]
inactive: all other assays above

CCOC(=O)OC(C)OC(=O)[C@@H]1N2C(=O)[C@@H](NC(=O)[C@H](N)c3ccccc3)[C@H]2SC1(C)C (stereo partly drawn)
not listed: [8] | [13] | [17] | [18]
inactive: all other assays above

C1C2OC2C2C1C1CC2C2OC12 (stereo not drawn)
not listed: [13] | [16] | [18]
inactive: all other assays above

CC(C)OC(=O)c1cc(C(=O)OC(C)C)cc([N+](=O)[O-])c1
active: [17] 62.6 µM
not listed: [7] | [11] | [12] | [13] | [18]
inactive: all other assays above

CCOCCn1c(N2CCCN(C)CC2)nc2ccccc21
not listed: [8] | [12] | [16] | [18]
inactive: all other assays above

O=C1NCCN1CCN1CCC(c2cn(-c3ccc(F)cc3)c3ccc(Cl)cc23)CC1
active: [1] 11.9 µM
not listed: [8] | [11] | [12] | [13] | [15] | [16] | [18]
inactive: all other assays above
